Results filed as inconclusive are left out. Active and inactive are the calls of the source. How the source made its calls: active means hit-call score of the fitted dose curve at least 0.9, where 1 is the maximum; inconclusive means response in the unintended direction; inactive means score below 0.9.
Each molecule was assayed against human RAR-related Orphan Receptor gamma (RORg), RORC (gene 6097) (UniProt P51449) (assay: ATG_RORg_TRANS: Attagene TRANS-FACTORIAL HepG2 Assay for human RAR-related Orphan Receptor gamma (RORg) (AID 2283011)).
Sequence of human RAR-related Orphan Receptor gamma (RORg), RORC (gene 6097) (P51449 whole entry, looked up): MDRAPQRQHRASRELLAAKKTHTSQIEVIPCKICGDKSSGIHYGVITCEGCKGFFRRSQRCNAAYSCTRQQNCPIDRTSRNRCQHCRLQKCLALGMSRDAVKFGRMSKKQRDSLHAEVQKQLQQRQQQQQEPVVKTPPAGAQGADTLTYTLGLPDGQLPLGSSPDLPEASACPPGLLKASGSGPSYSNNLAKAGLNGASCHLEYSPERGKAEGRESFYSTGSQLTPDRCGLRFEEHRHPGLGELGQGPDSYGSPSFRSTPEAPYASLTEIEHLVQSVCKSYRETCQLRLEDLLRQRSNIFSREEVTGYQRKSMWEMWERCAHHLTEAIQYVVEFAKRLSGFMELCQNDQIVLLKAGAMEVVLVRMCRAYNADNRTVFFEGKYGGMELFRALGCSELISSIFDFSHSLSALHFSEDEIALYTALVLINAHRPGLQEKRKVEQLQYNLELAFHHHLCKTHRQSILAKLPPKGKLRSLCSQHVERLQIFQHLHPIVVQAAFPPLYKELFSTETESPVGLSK
Method: ATG_TRANS is a cell-based, multiplexed-readout assay that uses HepG2, a human liver cell line, with measurements taken at 24 hours after chemical dosing in a 24-well plate.ATG_RORg_TRANS is one of 30 assay component(s) measured or calculated from the ATG_TRANS assay. It is designed to make measurements of mRNA induction, a form of inducible reporter, as detected with fluorescence intensity signals by Reverse transcription polymerase chain reaction (RT-PCR) and Capillary electrophoresis technology.Data from the assay component ATG_RORg_TRANS was analyzed into 1 assay endpoint. This assay endpoint, ATG_RORg_TRANS, was analyzed in the positive analysis fitting direction relative to DMSO as the negative control and baseline of activity. Using a type of inducible reporter, measures of mRNA for gain-of-signal activity can be used to understand the reporter gene at the transcription factor-level as they relate to the gene RORC. Furthermore, this assay endpoint can be referred to as a primary readout, because this assay has produced multiple assay endpoints where this one serves a reporter gene function. To generalize the intended target to other relatable targets, this assay endpoint is annotated to the nuclear receptor intended target family, where the subfamily is orphan.
Human liver HepG2 cells are transiently transfected with multiple reporter transcription units (MRTUs) in 6-well plates using FuGene 6 reagent (Roche; 3 ml FuGene/1 mg DNA). The MRTU constructs are regulated by a cis-regulating element (promoter). […] A major difference between the CIS and TRANS system is that in CIS activities of endogenous TFs are measured, whereas the TRANS assay evaluates changes in activities of exogenous, chimeric NR-Gal4 proteins. […] At the end of 24 hour incubation, total RNA was isolated using TriZol reagent (Invitrogen). The isolated RNA is then reverse-transcribed using oligo(dT) primer and Mo-MLV reverse transcriptase (Invitrogen) with DNAse I (Ambion) treatment for 30 min. The one-tenth of the produced cDNA was amplified by PCR using Taq DNA polymerase (Invitrogen) and two reporter sequence-specific primers. The PCR products were fluorescently labeled by primer extension with 6-arboxyfluorescein (6-FAM) 5'-labeled reporter sequence-specific primer (2 min at 95 C, 20 s at 68 C and 10 min at 72 C) and these products were digested with 5U of HpaI (New England Biolabs) for 2h at 37 C. The fragments were purified using Qiaquick PCR columns (Qiagen), analyzed on an ABI 3130xL genetic analyzer (Applied Biosystems) with peak positions identified by using a set of X-rhodamine (ROX)-labeled MapMarker1000 molecular weight standards (BioVentures). The raw capillary electrophoresis data was processed using Attagraph software (Attagene).
In the case of `CCCCCCCCCCCC(=O)N(C)CC(=O)O`, the outcome is reported as “inactive”.
In the case of `CC(C)C(=O)OCCOc1ccccc1`, the outcome is reported as “inactive”.
For `Cc1ccc(C)c(OCCCC(C)(C)C(=O)O)c1`, the outcome was “inactive”.
With `O=C(OCCc1ccccc1)c1ccccc1` the outcome was “inactive”.
`CCCCC(CC)COC(=O)/C=C/c1ccc(OC)cc1` (stereo not given) was tested, and the outcome was “inactive”.
In the case of `C=Cc1ccc(OC(C)=O)cc1`, the outcome is reported as “inactive”.
With `CC/C=C\C/C=C\C/C=C\CCCCCCCC(=O)OC` the outcome was “inactive”.
In the case of `C[Si](C)(C)N[Si](C)(C)C`, the outcome is reported as “inactive”.
With `CC1=NN(c2ccc(S(=O)(=O)O)cc2)C(=O)C1N=Nc1ccccc1` (stereo not given) the outcome was “inactive”.
`CCC(C)C(=O)OCCc1ccccc1` (stereo not given) was tested, and the outcome was “inactive”.
For `Cc1cc(C)c(C=O)c(C)c1`, the outcome was “inactive”.
With `CC(=O)OC(C)c1ccccc1` (stereo not given) the outcome was “inactive”.
In the case of `CCc1cccc(C)c1N`, the outcome is reported as “inactive”.
`CC(CC(C)C)=NO` was tested, and the outcome was “inactive”.
`COCC(=O)O` was tested, and the outcome was “inactive”.
With `CN(C)c1ccc2nc3ccc(=[N+](C)C)cc-3sc2c1` the outcome was “inactive”.
`CN1CCN(C)CC1` was tested, and the outcome was “inactive”.
For `Nc1ccc(C(=O)O)cc1`, the outcome was “inactive”.
In the case of `CC(C)(CO)C(O)C(=O)NCCCO` (stereo not given), the outcome is reported as “inactive”.
In the case of `N=C1C=CC(=C(c2ccc(N)cc2)c2ccc(N)cc2)C=C1`, the outcome is reported as “inactive”.
For `C=C(C)C(=O)OCCCCCCCCCCCC`, the outcome was “inactive”.
In the case of `CC(C)[N+](C)(CCOC(=O)C1c2ccccc2Oc2ccccc21)C(C)C`, the outcome is reported as “inactive”.
`Clc1cccnc1` was tested, and the outcome was “inactive”.
For `C[Si]1(C)O[Si](C)(C)O[Si](C)(C)O[Si](C)(C)O[Si](C)(C)O1`, the outcome was “inactive”.
For `CCCCC(CC)COS(=O)(=O)O` (stereo not given), the outcome was “inactive”.
In the case of `Cc1ccc(S(=O)(=O)N=C=O)cc1`, the outcome is reported as “inactive”.
For `CCC1COC(=O)O1` (stereo not given), the outcome was “inactive”.
For `CC(C)=NNC(N)=S`, the outcome was “inactive”.
`N#Cc1ccc(C2CCCc3cncn32)cc1` (stereo not given) was tested, and the outcome was “inactive”.
For `CCCCCCCCCC[N+](C)(CCCCCCCCCC)CCC[Si](OC)(OC)OC`, the outcome was “inactive”.
`Nc1ccc(O)c([N+](=O)[O-])c1` was tested, and the outcome was “inactive”.
With `CC(C)(O)Cc1ccccc1` the outcome was “inactive”.
`CC(C)C(=O)OCCc1ccccc1` was tested, and the outcome was “inactive”.
`Cc1cc(C)n(CO)n1` was tested, and the outcome was “inactive”.
`CCOC(=O)C1=NN(c2ccc(Cl)cc2Cl)C(C)(C(=O)OCC)C1` (stereo not given) was tested, and the outcome was “inactive”.
`C=CC(=O)OCCCCCCCCCC` was tested, and the outcome was “inactive”.
In the case of `CC(=O)OC1CCCCC1C(C)(C)C` (stereo not given), the outcome is reported as “inactive”.
In the case of `Nc1ncnc2nc[nH]c12`, the outcome is reported as “inactive”.
`CC(=O)c1ccc(S(=O)(=O)NC(=O)NC2CCCCC2)cc1` was tested, and the outcome was “inactive”.
With `CC(CCC(=O)O)(c1ccc(O)cc1)c1ccc(O)cc1` the outcome was “inactive”.
